TDP1 cell noCPT: qHTS for Inhibitors of human tyrosyl-DNA phosphodiesterase 1 (TDP1): qHTS in cells in absence of CPT; Potency, µM (titrated, usually from 46.2 µM), for inactives: top-dose activity change, negative = growth inhibition, usual class: inhibitors; DT40 Tdp1-/- hTDP1 cells, no CPT, ATP luminescence, 48 h; 15% of 420,000 active; further: potency means the concentration at half of the fitted maximal effect; nearly all actives have a fitted effect of over 55% in size
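Luminescent ATP content (CellTiter-Glo) served as the growth readout. Knockout chicken DT40 cells expressing human TDP1 were exposed to compounds without camptothecin for a minimum 48 hr at 37 °C.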
IL-1B inflam inh: blocks inflammasome-driven IL-1 beta release; THP-1 LPS/ATP IL-1B secretion, AlphaLISA, 16 h; hits give low values; activity change, % at 57.5 µM; 4.7% of 360,000 active; in the data active means activity change below about -50%; inconclusive means mostly about -30% to -49%
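THP-1 cells pretreated 1 hr with compounds (up to 57.5 uM final), then stimulated with LPS (250 ng/mL final) plus ATP (1.25 mM final); secreted IL-1B measured by AlphaLISA after 16 hr, decreased signal indicating inhibition.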
HT1080-NT tox: kills 2HG-producing HT-1080-NT fibrosarcoma cells | 1.6% of 360,000 active | HT-1080-NT fibrosarcoma viability, CellTiter-Glo ATP luminescence, 48 h | Potency, µM (doses to about 46.1 µM), without a hit: at the highest dose activity, negative = less viability, most hits filed as cytotoxic | AID 686970;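 further: NT is the 2HG producing partner of a matched IDH1 knockdown line; potency means the concentration at half of the fitted maximal effect; 0% = DMSO-treated cells and -100% = media-only wells without cells; nearly all actives have a fitted effect of over 55% in size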
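Compounds were tested in concentration-response format on HT-1080-NT cells for 48 hours at 37 degrees C. Cell viability came from CellTiter-Glo luminescence; curves were classified by r2, response magnitude and activity.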
HT1080 IDH1KD tx: toxicity to HT-1080 IDH1 knockdown cells (counter line). AID 686971. 2% of 360,000 active. Potency, µM (top dose mostly 46.1 µM), for the others: at the top dose activity, negative = toxicity, hits mostly cytotoxic. HT-1080 IDH1 knockdown viability, ATP luminescence, 48 h;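 further: potency means the concentration at half of the fitted maximal effect; 0% = DMSO wells and -100% = cell-free medium wells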
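After a 2 h attachment period, IDH1KD HT-1080 cells took pin-transferred compound for 48 h at 37 °C; ATP-based luminescence after 10 min room-temperature reagent incubation reported viability.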
TDP1 cell CPT: DT40-hTDP1 cell growth loss with CPT. AID 686979. 12% of 420,000 active. Potency, µM (titrated, usually from 46.2 µM), inactives show top-dose activity change, negative = growth inhibition, most hits filed as inhibitors. chicken DT40 Tdp1-/-;hTDP1 cells + 20 nM CPT, ATP luminescence, 48 h; further: potency means the concentration at half of the fitted maximal effect; nearly all actives have a fitted effect of over 55% in size
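Chicken DT40 Tdp1-/- cells complemented with human TDP1, 400 cells/well, exposed to compounds plus 20 nM camptothecin for at least 48 h at 37 C; viability read as ATP content by CellTiter-Glo luminescence.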
The depositor's hits bear a star; ? = inconclusive; · = no result given; [ ] = dose if it differs, or a comment. A selection: hits, their analogues and other compounds. The true share with any hit is near 19%. Unless noted, the call rests on the fitted dose curve; in most records, active means well fitted curve in the direction sought with a large enough effect; inconclusive means small, poorly fitted or top-dose-only effect, or another doubt; inactive means no such curve, though single readings can be large; an effect the other way counts as inactive or inconclusive. Unless noted, on the % scale 0 is the no-effect control and ±100 the full control effect.

SMILES	TDP1 cell noCPT	IL-1B inflam inh	HT1080-NT tox	HT1080 IDH1KD tx	TDP1 cell CPT
CCn1c(SCc2cccc(OC)c2)nc2ccccc2c1=O	20.6µM*	24.9	-4.7%	-26.7%	10.3µM*
Cc1cc2cc(CN(Cc3ccco3)C(=S)NCC3CCCO3)c(=O)[nH]c2cc1C (configuration not stated)	20.6µM*	-62.6*	2.0%	10.3%	?
CC(=O)NNC(=S)Nc1cc(S(=O)(=O)N(C)C)ccc1C	?	9.6	20.4%	17.1%	-2.0%
CCOc1ccc(OCC)c(NC(=O)Cn2cccc2)c1	-26.9%	-1.1	1.2%	11.0%	2.1%
Cc1cnc(NC(=O)C2COc3ccccc3O2)s1 (configuration not stated)	?	5.3	-5.7%	-2.7%	20.6µM*
CCCN(C(=O)c1cc2c(=O)oc3ccccc3c2s1)c1ccccc1C	?	·	·	·	18.4µM*
CC(C)CNC(=O)CSc1nc(-c2cccs2)cc(C(F)(F)F)n1	?	-1.3	-3.6%	-7.2%	?
CCOC(=O)c1ccc(NC(=S)Nc2ccccn2)cc1	14.6µM*	-0.9	-15.9%	-21.8%	?
COc1ccccc1N1CCN(C(=O)c2cc3c(=O)n(C)c4ccccc4c3s2)CC1	25.9µM*	·	·	·	?
COc1ccccc1N(CN1CCCC1=O)C(=O)c1c(F)cccc1Cl	10.3µM*	10.8	9.0%	1.4%	20.6µM*
Cc1cc2oc(=O)cc(Cn3ccnc3)c2cc1Cl	0.2%	0.8	2.0%	0.1%	-8.3%
O=[N+]([O-])c1ccc(NNC(=S)Nc2ccccc2)cc1	2.82µM*	-18.4	20µM*	?	4.47µM*
CCC(C)c1nc2c(c(N3CCC3=O)c1-c1ccccc1)CCCC2 (configuration not stated)	?	6.2	22.7%	4.0%	18.4µM*
COc1ccc(Cl)cc1Nc1nc(N)c2ccccc2n1	?	-89.4*	?	?	?
Cc1nc2ncnn2c(C)c1CCC(=O)NCCCN1CCN(c2cccc(Cl)c2)CC1	-13.3%	0.0	-0.4%	11.9%	3.3%
CCO[C@@H]1OC(C(=O)N2CCN(Cc3ccc4c(c3)OCO4)CC2)=C[C@H](c2cn(C(C)=O)c3ccccc23)[C@H]1CCCO	?	?	-24.3%	-16.1%	?
Cc1nnc(C)n1/N=C/c1ccc(O)cc1	-11.5%	19.0	5.2%	6.2%	6.4%
O=C(CSc1cn(CCNC(=O)c2c(F)cccc2F)c2ccccc12)Nc1ccccc1F	20.6µM*	·	·	·	?
CCOc1ccc(OCCCC(=O)ON=C(N)c2ccccc2C)cc1	-18.0%	-2.1	-1.1%	0.9%	-4.2%
CC(C)CCNC(=O)C(=O)Nc1ccccc1	-16.7%	-19.2	?	13.6%	-2.3%
Cc1ccc(/C=C/C(=O)N2CC(C)CC(C)C2)o1 (configuration not stated)	3.26µM*	?	?	?	1.46µM*
CCOc1cccc(CN2CCC(Oc3ccc(C(=O)N4CCCC4)cc3)CC2)c1O	?	-5.8	-13.2%	-8.7%	?
C/C(=N\NC(=O)c1nnn(-c2nonc2N)c1-c1ccccc1)c1ccccc1O	1.46µM*	142.0	?	1.84µM*	2.31µM*
CC1CCN(C(=O)c2cc3c(=O)n(C)c4ccccc4c3s2)CC1	?	·	·	·	11.6µM*
Cc1nn(C(=O)c2cccc([N+](=O)[O-])c2)c(C)c1Sc1ccccc1	-19.1%	0.0	-2.9%	0.3%	5.3%
SMILES	TDP1 cell noCPT	IL-1B inflam inh	HT1080-NT tox	HT1080 IDH1KD tx	TDP1 cell CPT
CCn1c2ccccc2c2nnc(SCc3ccccc3)nc21	?	23.7	1.1%	-17.5%	?
CCOC(=O)N1CCC(NC(=O)CC2C(=O)NCCN2Cc2ccccc2)CC1 (configuration not stated)	0.8%	5.2	0.0%	0.4%	-13.5%
Cc1ccccc1OCC(O)Cn1c(NCc2ccco2)nc2c1c(=O)n(C)c(=O)n2C (configuration not stated)	10.3µM*	19.4	-22.5%	0.0%	11.6µM*
CC(C)N1CCc2c(sc(NC(=O)C3CCCCC3)c2C(N)=O)C1	?	-54.8*	-13.4%	2.6%	?
Cc1ccc(C)c(N2CCN(C(=O)c3ccc4c(Cl)c5c(nc4c3)CCCC5)CC2)c1	?	·	·	·	16.4µM*
O=C1CC(C(=O)N2CCCC(c3nc(-c4ccncc4)ncc3-c3ccccc3)C2)C2(CCCCC2)O1 (configuration not stated)	-5.0%	·	·	·	15.2%[9.04 µM]
CC(C(=O)N1CCCC1)N1CCN(S(=O)(=O)c2ccccc2)CC1 (configuration not stated)	-2.4%	-5.0	1.7%	5.9%	-15.5%
Cc1occc1C(=O)Nc1sc2c(c1C(N)=O)CCCCC2	?	21.7	-6.7%	-8.7%	?
COc1ccc(-n2nc(C(=O)N3CCN(c4cccc(C(F)(F)F)c4)CC3)c3c4ccccc4n(C)c3c2=O)cc1Cl	-12.2%	·	·	·	-7.5%
O=C(Nc1ccccc1CC[N+](=O)[O-])N1CCN(c2ccccc2)CC1	?	7.0	-15.4%	-6.0%	?
O=C(CCc1ccccc1)Nc1ccnn1C1CCN(C/C=C/c2ccccc2)CC1	?	-13.2	-6.9%	-4.8%	?
O=C(O)c1ccccc1C(=O)NCc1ccc(F)cc1	-6.0%	10.1	1.3%	9.9%	-6.3%
Cc1cccc(N2CCN(C(=O)CCn3c(=O)[nH]c4ccsc4c3=O)CC2C)c1 (configuration not stated)	10.3µM*	4.3	-14.9%	-28.8%	?
Cc1ccc([N+](=O)[O-])c2c1C(N1CCCC1)C(C)(C)O2 (configuration not stated)	?	-2.1	-0.5%	6.7%	?
CCCCC(=O)Nc1ccc2nc(SCC(=O)N3CCCC3)sc2c1	20.6µM*	·	·	·	?
Cc1[nH]c2ccc(-c3nnc(SCC(=O)c4ccccc4F)o3)cc2c1C	18.4µM*	7.4	-13.1%	-11.9%	-71.7%
O=C(Nc1nnc(COc2ccc(Cl)cc2)s1)c1ccco1	?	?	3.7%	3.3%	29.1µM*
CCOC(=O)C1(Cc2cccc(OC)c2)CCN(Cc2cnc(SC)nc2)CC1	?	7.1	-7.7%	8.8%	-26.9%

Compound activity from PubChem.
